According to the supplement of paper PMC6555819:

tested on: VDR:RXRa (NR concentration 270 nM, RXRa partner concentration 90 nM); experiment: PBM binding z-score (relative to random genomic background probes); higher = stronger binding; sequences stand for … in GC…GCGATTGACAGCGTAGAATGAAGG
Method: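 Protein-binding microarray (Agilent 4x180K custom design, double-stranded 60-nt probes: 5' GC cap, 34-nt variable region, 24-nt constant primer region; full probe sequence given). Purified or IVT nuclear receptor:RXRα heterodimers (3:1 NR:RXRα, mostly 270:90 nM) or homodimers were incubated for 1 h in PBS with 2% milk and no ligand, then detected with Alexa488 antibodies. Fluorescence from o1-orientation probes (~5 replicates averaged) was converted to z-scores against 500 random hg19 background probes. Variable regions are seed direct-repeat (DR0–DR5) sites, all their single-nucleotide variants and half-site ablations.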

Row | Sequence | PBM binding z-score
1 | CAAACTAGTTCAAGGTCAAAGTCGGTTTGTGCCA | 4.92
2 | ACTCGGAGGACAAAGGTCTGAGCTACGCCAGTGA | -0.29
3 | GTACCAAGGTGACTAGGTCGTTGATGAGTAGGCG | 0.346
4 | ATATATAGGTTATCGGGTCATTCAGTTTGCGCAT | 5.37
5 | TCTGCTACGTCAGTTGGTCAGCTAACGAGCTGCC | -0.996
6 | CCGACTGGGGCAAAGTTACCATAACGCACAGCCA | -0.545
7 | CGAACTAGGTCATCCAGGACAGAGAATACATTGA | 4.48
8 | CGAACTAGGTCAGCACAGGACAGTGAAGGATGAT | 0.981
9 | TCTCGGAGGACACGAACGTCAGAGCTTTCCAGAG | -0.0912
10 | CCTAATGGGCCATTCAGAGGTCATTGATCATATG | 4.1
11 | ATGTCTAGGTAACAAGTTCAGTGAAAGAGAGGAC | 2.14
12 | ATATGTAGGTTAAGGGTCTTTCAGGTTGGTTCGC | 1.79
13 | ATCTCTAAGTAAAGTTCAGTGAAAGATCGATAGA | 1.67
14 | TCTATTAGTTGACGGGCAACCGACGAGTCCGTTT | 0.671
15 | TCGAGTAGGTTAGGGGTATTCAGAATGGCGTCGA | 0.154
16 | AGAATGAGGTTCTTAAGATCAGGGAATTGCGGTC | 0.0724
17 | TAGCCTATGTCAGATCGGGCCAGTATACGCTATA | -0.407
18 | CCGACTGGGGCAGATAGGTTACCATACCATCCGG | -0.389
19 | CCAGTCAGGTGAAAGGTAACTCAGTCTGGTACGC | 0.52
20 | CAAACTAGCTCACAGAGGTCAAAGTCCGTGCGTA | 5.02

Row | Sequence | PBM binding z-score
21 | AGAACGAGGGCAATGAGTTGATATCACGGGTGGC | 5.09
22 | CCTGCTAGGTCAATGGTCGGCTAAAGCAGCTCGC | 1.07
23 | TCTCGGAGGACACGAAGGTCAGAGCTTTCCAGAG | 2.3
24 | GGAACGAAGGCATTCGAGTTGATAGCATGGCGAT | -0.337
25 | TAGCGTAGGTCAGATCGGGCCAGTATACGCTATA | 0.856
26 | CAAACTAGGTCAAGAGGTCAAATTCCGCTTCCCG | 6.17
27 | AGTCAAAGTTCATTTAGGTAACGTAAGATATGCT | 4.97
28 | CCTATTAGTTGAGCATAAGGGCAACCGAAGCTCG | 0.408
29 | ATCTCTAGGGAAAAGTTCAGTGAATCCCGAGGAT | 0.557
30 | GATACAGGGTCAGCTCGAGGCCAGAGTATGGAAA | 3.61
31 | CGTCCAAGGTTAAAGGTCAGTGAAGAGATGACGG | 4.69
32 | CCTACTGGGCCCAAAAGGTCATTGATGCCGATAA | 4.63
33 | CCTAGCAGGCCAAGGTCACTCAAGCATTTCGCTT | 2.88
34 | TAGCCTAGGTCATTGCGCCAGTATAGTACGCATC | 2.33
35 | ATACCAAAGTGATCGTGAGGTCGTTGATACTAAC | 2.02
36 | CGTCAAAGTTCAAGGTAAGGTAACAGAAAGCAGC | 3.7
37 | CATACAGGGTCAGATAGGCCAGAGTAGGGACGGC | 3.2
38 | TCTTGTAGATCAAAGGTTAAGAAGGCCGAAGCCT | 2.65
39 | ATACCAAGGTGACCGTGAGGTCGTTGATACTAAC | 4.04
40 | TGAATGAGGTTAAAGCTCAGGGAACGTGGCGTCG | 1.14
